# Measurements published in ChEMBL document CHEMBL1961873, “Compounds: GSK PKIS; Assays: Nanosyn kinase panel” (2012).
# Columns and labels:
# [1] = tested on: Epidermal growth factor receptor (Homo sapiens), P00533 [T790M]; settings: at 1 µM
# [2] = tested on: Epidermal growth factor receptor (Homo sapiens), P00533 [L858R,T790M]; settings: at 0.1 µM
# [3] = tested on: Epidermal growth factor receptor (Homo sapiens), P00533 [L858R,T790M]; settings: at 1 µM
# [4] = target: Ephrin type-A receptor 2 (Homo sapiens) (UniProt P29317); settings: at 0.1 µM
# [5] = target: Ephrin type-A receptor 2 (Homo sapiens) (UniProt P29317); settings: at 1 µM
# [6] = target: T1, Ephrin type-A receptor 3 (Homo sapiens) (UniProt P29320); settings: at 0.1 µM
# T1 sequence (whole entry): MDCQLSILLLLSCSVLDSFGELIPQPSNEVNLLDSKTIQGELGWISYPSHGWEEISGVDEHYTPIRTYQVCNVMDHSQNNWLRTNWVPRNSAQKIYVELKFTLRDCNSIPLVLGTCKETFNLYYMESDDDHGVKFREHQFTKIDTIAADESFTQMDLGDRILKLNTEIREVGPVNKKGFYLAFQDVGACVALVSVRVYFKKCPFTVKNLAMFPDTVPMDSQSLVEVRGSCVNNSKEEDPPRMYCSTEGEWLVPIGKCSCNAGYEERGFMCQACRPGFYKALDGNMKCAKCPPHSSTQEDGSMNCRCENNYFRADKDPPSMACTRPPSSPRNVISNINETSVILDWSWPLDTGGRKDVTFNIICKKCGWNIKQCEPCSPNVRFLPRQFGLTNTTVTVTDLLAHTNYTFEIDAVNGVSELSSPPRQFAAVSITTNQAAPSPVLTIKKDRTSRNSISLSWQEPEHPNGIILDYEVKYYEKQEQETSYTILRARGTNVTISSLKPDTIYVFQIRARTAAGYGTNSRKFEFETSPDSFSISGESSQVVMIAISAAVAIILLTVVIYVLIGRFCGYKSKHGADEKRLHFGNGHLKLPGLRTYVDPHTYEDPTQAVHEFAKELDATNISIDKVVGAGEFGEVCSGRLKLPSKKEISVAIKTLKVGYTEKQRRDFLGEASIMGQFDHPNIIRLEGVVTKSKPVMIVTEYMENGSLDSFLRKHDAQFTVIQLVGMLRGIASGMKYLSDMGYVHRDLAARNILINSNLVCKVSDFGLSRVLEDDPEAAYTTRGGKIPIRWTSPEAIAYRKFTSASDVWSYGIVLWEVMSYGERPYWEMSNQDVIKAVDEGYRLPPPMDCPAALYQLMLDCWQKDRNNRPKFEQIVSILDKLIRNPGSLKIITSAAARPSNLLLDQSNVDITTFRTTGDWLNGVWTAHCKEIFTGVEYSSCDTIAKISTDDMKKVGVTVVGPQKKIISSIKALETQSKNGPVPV
# [7] = target: T1, Ephrin type-A receptor 3 (Homo sapiens); settings: at 1 µM
# [8] = target: Ephrin type-A receptor 4 (Homo sapiens) (UniProt P54764); settings: at 0.1 µM
# [9] = target: Ephrin type-A receptor 4 (Homo sapiens) (UniProt P54764); settings: at 1 µM
# [10] = target: T2, Ephrin type-B receptor 2 (Homo sapiens) (UniProt P29323); settings: at 0.1 µM;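 also: reported as mean inhibition of EPHB2, from the GSK PKIS dataset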
# T2 sequence (whole entry): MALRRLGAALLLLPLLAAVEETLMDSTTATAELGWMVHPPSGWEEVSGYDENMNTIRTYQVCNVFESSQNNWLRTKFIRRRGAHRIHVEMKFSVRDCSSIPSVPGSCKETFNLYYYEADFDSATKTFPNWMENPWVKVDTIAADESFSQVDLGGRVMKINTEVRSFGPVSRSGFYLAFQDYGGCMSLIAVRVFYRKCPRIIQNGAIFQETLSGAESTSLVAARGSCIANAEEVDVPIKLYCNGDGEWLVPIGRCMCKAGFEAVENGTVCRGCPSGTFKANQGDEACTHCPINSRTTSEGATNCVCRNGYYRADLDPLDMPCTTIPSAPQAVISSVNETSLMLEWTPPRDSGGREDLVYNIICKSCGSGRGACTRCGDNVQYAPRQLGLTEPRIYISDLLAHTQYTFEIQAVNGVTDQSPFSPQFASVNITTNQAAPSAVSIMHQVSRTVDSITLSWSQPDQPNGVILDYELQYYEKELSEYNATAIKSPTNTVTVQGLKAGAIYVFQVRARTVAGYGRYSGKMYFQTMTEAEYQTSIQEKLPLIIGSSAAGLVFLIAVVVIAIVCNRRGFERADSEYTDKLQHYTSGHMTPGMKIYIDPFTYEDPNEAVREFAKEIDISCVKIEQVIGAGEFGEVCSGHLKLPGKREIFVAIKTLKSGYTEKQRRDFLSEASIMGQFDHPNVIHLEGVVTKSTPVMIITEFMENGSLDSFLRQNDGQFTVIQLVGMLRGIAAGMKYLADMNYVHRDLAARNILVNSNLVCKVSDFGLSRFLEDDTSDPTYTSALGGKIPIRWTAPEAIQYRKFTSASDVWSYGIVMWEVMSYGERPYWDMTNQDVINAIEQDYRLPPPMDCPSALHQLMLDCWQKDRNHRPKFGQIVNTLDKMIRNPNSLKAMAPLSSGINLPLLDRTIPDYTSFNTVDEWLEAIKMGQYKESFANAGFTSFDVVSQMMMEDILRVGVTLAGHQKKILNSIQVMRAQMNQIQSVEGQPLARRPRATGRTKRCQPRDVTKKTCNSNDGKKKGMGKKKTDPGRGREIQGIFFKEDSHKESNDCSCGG
# Sequence of Epidermal growth factor receptor (Homo sapiens), P00533 [L858R,T790M] (P00533 whole entry T790M/L858R, looked up): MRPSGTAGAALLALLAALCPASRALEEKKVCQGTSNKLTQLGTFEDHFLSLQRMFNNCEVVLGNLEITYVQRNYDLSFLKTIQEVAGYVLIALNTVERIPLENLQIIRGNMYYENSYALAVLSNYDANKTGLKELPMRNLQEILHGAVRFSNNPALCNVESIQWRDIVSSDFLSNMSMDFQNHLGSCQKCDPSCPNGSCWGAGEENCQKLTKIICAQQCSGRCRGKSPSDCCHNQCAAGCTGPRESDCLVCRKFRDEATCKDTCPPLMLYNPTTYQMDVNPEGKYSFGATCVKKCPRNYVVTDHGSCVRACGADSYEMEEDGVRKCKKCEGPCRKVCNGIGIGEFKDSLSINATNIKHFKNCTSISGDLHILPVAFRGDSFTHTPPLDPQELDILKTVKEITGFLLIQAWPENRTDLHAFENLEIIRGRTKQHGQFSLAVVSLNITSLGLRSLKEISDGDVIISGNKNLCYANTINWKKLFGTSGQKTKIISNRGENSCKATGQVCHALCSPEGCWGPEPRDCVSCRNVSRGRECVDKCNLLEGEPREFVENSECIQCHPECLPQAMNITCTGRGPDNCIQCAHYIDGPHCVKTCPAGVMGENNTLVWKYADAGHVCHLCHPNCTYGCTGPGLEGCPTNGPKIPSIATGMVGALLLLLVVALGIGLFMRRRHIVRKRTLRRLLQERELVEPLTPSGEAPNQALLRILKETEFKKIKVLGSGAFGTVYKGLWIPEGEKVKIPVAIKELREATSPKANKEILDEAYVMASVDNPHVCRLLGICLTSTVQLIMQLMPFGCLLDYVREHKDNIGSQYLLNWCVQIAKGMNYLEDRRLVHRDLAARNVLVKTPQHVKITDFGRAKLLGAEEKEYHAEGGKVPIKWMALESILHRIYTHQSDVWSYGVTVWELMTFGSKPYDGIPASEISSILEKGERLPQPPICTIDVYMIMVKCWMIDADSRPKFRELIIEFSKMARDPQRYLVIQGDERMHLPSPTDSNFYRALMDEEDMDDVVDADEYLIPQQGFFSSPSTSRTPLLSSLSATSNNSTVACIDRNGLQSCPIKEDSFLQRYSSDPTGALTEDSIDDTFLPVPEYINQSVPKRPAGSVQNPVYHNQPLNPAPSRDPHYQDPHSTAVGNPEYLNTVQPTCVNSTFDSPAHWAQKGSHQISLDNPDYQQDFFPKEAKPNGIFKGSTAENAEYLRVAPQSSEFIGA
# Sequence of Ephrin type-A receptor 4 (Homo sapiens) (P54764 whole entry): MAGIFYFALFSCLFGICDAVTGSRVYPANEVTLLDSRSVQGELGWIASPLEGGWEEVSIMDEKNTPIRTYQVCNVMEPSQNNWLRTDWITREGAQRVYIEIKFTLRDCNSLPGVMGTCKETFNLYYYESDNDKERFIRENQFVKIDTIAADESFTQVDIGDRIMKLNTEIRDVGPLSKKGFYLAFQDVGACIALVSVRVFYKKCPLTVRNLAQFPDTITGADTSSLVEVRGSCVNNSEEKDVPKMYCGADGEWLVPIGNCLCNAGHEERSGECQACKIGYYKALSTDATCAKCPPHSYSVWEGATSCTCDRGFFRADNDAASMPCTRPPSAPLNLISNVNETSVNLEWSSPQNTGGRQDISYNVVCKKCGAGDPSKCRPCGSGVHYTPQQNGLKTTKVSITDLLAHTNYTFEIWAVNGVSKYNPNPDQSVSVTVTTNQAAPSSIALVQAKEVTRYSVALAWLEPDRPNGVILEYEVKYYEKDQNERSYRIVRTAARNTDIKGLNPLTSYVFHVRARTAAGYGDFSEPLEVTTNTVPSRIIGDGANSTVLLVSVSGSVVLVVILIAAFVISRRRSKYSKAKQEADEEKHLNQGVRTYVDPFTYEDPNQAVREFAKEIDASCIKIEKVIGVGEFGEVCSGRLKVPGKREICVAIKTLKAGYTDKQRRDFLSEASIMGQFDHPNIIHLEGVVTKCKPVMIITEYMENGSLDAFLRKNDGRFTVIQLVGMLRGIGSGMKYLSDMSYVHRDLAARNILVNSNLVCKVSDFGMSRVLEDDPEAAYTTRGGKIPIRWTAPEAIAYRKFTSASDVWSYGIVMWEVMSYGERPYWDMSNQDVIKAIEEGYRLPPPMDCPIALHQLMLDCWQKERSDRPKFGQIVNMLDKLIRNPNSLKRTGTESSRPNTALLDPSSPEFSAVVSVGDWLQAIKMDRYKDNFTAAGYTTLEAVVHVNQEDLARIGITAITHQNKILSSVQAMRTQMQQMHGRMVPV
# Sequence of Epidermal growth factor receptor (Homo sapiens), P00533 [T790M] (P00533 whole entry T790M): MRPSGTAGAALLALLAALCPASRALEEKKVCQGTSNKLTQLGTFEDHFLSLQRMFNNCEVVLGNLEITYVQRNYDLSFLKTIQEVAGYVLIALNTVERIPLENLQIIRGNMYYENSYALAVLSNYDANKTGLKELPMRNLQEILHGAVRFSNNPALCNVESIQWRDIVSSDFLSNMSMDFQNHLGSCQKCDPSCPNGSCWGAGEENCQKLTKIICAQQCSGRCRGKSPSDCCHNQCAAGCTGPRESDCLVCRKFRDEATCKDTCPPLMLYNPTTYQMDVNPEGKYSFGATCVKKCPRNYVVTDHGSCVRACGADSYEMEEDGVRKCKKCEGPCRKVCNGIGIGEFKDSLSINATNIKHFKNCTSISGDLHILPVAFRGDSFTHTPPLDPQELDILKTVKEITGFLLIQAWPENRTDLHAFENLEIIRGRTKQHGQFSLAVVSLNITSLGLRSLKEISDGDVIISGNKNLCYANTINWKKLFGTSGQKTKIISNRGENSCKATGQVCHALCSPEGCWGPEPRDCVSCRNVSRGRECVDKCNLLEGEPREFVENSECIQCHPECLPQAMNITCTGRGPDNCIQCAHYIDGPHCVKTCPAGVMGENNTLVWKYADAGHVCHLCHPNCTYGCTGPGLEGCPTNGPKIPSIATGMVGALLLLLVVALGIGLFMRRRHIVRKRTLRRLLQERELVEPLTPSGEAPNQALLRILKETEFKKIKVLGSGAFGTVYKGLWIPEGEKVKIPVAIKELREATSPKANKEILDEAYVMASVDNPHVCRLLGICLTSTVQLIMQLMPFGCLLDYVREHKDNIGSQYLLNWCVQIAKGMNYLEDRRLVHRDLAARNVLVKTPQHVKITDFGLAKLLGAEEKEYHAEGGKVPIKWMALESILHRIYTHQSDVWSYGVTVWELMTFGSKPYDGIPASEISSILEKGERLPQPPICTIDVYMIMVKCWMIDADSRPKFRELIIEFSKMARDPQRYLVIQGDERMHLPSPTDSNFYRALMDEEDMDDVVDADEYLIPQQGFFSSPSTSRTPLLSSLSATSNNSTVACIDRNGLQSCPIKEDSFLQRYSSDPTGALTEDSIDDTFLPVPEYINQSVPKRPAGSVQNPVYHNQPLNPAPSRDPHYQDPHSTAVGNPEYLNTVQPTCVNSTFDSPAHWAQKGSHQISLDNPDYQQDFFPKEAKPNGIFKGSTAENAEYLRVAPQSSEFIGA
# Sequence of Ephrin type-A receptor 2 (Homo sapiens) (P29317 whole entry): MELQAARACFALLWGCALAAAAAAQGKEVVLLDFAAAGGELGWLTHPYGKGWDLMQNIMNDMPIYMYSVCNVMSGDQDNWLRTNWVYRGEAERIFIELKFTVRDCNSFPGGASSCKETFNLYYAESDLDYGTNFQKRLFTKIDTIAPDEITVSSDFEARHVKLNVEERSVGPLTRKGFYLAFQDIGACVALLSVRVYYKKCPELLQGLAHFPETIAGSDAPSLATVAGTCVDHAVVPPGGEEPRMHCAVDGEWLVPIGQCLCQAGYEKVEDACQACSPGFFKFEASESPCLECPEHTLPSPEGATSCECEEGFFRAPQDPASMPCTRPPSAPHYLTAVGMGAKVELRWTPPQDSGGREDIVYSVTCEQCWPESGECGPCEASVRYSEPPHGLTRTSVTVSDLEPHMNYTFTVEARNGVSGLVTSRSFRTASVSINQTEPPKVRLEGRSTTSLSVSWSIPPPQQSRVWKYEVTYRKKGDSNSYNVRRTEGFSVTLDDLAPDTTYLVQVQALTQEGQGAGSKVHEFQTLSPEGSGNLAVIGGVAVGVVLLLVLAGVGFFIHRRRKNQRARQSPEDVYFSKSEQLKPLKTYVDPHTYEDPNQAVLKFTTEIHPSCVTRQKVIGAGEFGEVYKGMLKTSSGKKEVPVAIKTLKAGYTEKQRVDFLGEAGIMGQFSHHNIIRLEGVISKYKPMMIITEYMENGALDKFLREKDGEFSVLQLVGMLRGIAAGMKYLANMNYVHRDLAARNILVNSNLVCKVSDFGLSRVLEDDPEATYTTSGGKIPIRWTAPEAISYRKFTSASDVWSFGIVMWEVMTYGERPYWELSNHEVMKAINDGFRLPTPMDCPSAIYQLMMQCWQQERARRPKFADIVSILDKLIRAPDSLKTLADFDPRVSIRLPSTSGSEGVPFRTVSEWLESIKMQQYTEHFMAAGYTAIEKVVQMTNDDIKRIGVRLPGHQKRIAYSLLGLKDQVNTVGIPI
Compound,inhibition [1] [%],inhibition [2] [%],inhibition [3] [%],inhibition [4] [%],inhibition [5] [%],inhibition [6] [%],inhibition [7] [%],inhibition [8] [%],inhibition [9] [%],inhibition [10] [%]
C[C@@H](Oc1cc(-n2cnc3ccc(OCC4CCN(C)CC4)cc32)sc1C(N)=O)c1ccccc1C(F)(F)F,1.67,1.72,18.6,-3.67,-3.26,-6.9,-0.01,-6.91,-4.57,-9.54
COc1ccc2ncnc(Nc3ccc(OCc4ccccc4)cc3)c2c1,5.68,2.24,4.15,1.06,0.85,2.45,3.28,5.9,5.92,3.16
Cc1ccc2c(-c3ccnc(Nc4ccc5c(c4)OCCO5)n3)c(-c3ccc(C(F)(F)F)cc3)nn2n1,1.14,2.01,2.06,2.03,0.72,1.81,0,1.21,3.57,-7.93
Nc1nccc(-c2c(-c3ccc(F)cc3)ncn2CCCN2CCOCC2)n1,3.66,3.71,0.56,-0.08,0.96,0.74,3.02,7.96,9.12,4.96
CC(C)c1ccc2c(c1)NC(=O)/C2=N/Nc1ccc(S(N)(=O)=O)cc1,-1.35,-0.97,-2.16,-2,-1.68,-0.36,1.64,3.01,5.06,0.18
Cc1cc(Cl)cc2c1NC(=O)C2=NNc1ccc(S(N)(=O)=O)cc1,3.73,-0.55,2.83,1.34,1.02,3.32,2.87,6.66,7.34,4.48
NS(=O)(=O)c1ccc(Nc2cc(-c3cccc(O)c3)n[nH]2)cc1,3.02,4.99,3.61,1.13,0.64,6.18,6.36,10.1,7.86,6.18
COc1cc(/C=N/Nc2ncnc3c2cnn3C(C)C)ccc1O,0.47,-0.23,2.31,1.56,21.1,3.55,7.89,7.43,32.9,5.57
CCn1c(-c2nonc2N)nc2ccc(F)cc21,6.26,3.36,6.82,0.18,0.43,4.17,4.99,11.3,15,7.78
O=C(Nc1ccc(Oc2ccc3[nH]c(NC(=O)c4ccco4)nc3c2)cc1)Nc1cc(C(F)(F)F)ccc1F,-1.32,1.13,0.64,18.8,82.8,4.15,15.9,36.3,86.9,36.1
Cc1ccc2c(-c3ccnc(Nc4cccc(C(F)(F)F)c4)n3)c(-c3ccccc3)nn2n1,57.7,35.2,87.6,0.69,4.04,5.98,15.1,8.59,33.9,17.6
COc1cccc(-n2ncc3c(N/N=C/c4ccc(C)cc4)ncnc32)c1,2.25,1.79,2.55,2.45,1.1,3.28,3.46,7.44,11.3,6.77
Cc1ccc(Nc2ccnc(Nc3cccc(C(N)=O)c3)n2)cc1O,14.9,2.53,5.38,1.66,23.3,14.3,33.9,17.1,62.9,8.62
COc1cc2ncnc(Nc3ccc4c(cnn4Cc4ccccc4)c3)c2cc1OC,36.2,1.03,3.09,-2.8,-2.26,1.64,2.12,4.83,6.82,4.85
NS(=O)(=O)c1ccc(N/N=C2\C(=O)Nc3ccc(Cl)cc32)cc1,4.35,-0.89,2.78,1.86,1.3,4.83,4.35,7.66,12.2,3.99
CN1CCN(C(=O)c2ccc(NC(=O)Nc3ccc(N(C)c4ccnc(Nc5ccc(CS(C)(=O)=O)cc5)n4)cc3)cc2)CC1,1.47,-1.16,2.86,0.47,5.09,0.72,4.49,5.53,22.9,8.44
Nc1nccc(-c2c(-c3ccc(F)cc3)nn3cc(C(F)(F)F)ccc23)n1,2.37,-0.45,1.18,0.62,-0.02,0.75,-0.28,2.89,5.34,-9.27

Compound,inhibition [1] [%],inhibition [2] [%],inhibition [3] [%],inhibition [4] [%],inhibition [5] [%],inhibition [6] [%],inhibition [7] [%],inhibition [8] [%],inhibition [9] [%],inhibition [10] [%]
Cc1ccc(O)cc1Nc1ccnc2ccc(S(C)(=O)=O)cc12,7.86,4.88,5.18,91.3,95.7,92.2,81.5,89.3,93.5,83.6
CC(C)c1ccc(Nc2nccc(-c3cnn4ncccc34)n2)cc1,2.45,-0.56,2.24,-0.98,0.28,1.96,4.55,8.08,10.3,7.64
COc1cc(Nc2nccc(-c3cnn4ncccc34)n2)cc(OC)c1,-0.64,2.35,15.8,2.66,24.3,3.17,11.1,9.67,45.3,4.13
Cc1cc(O)cc(C)c1/C=C/c1cncc(C(=O)N(C)C)c1,0.44,-0.03,-0.26,2.13,4.81,6.48,8.52,8.99,18.6,9.34
CCS(=O)(=O)c1ccc(OC)c(Nc2nccc(N(C)c3ccc4c(C)n[nH]c4c3)n2)c1,18.8,2.67,4.47,3.32,10.1,4.4,12.2,11.8,45.3,16.4
OCc1ccc(-c2nc(-c3ccccn3)c(-c3ccc4c(c3)OCO4)[nH]2)cc1,0.84,3.54,0.26,2.78,2.31,6.06,6.97,9.84,7.48,12.2
COc1cccc(-n2nc(C)c3c(N/N=C(\C)c4ccncc4)ncnc32)c1,-1.56,-0.53,-1.32,-1.68,-1.94,-0.57,2.37,3.69,6.36,2.52
ON=C1CCc2cc(-c3nc(C4CCNCC4)[nH]c3-c3ccncc3)ccc21,-1.84,-1.88,0.18,1.25,0.6,0.3,-2.2,-1.9,-7.94,-5.22
CCCN1CCCC(c2ccc(Nc3nc(Nc4cc(F)ccc4C(N)=O)c4cc[nH]c4n3)c(OC)c2)C1 (stereo not given),79.3,55.5,85.6,-1.17,-1.1,3.86,4.27,8.97,4.53,8.14
c1ccc(Cc2nc3ccc(Nc4ncnc5ccccc45)cc3[nH]2)cc1,2.67,1.06,-0.39,1.21,0.81,4.49,4.41,9.01,11.7,8.45
Cc1ccc(NC(=O)CC2CC2)cc1-c1ccc(C(=O)NCC2CC2)cc1,2.09,0.02,0.35,0.66,1.4,3.45,4.59,8.26,12.9,6.33
O=C1Nc2ccc(-c3cccnc3)cc2C1=Cc1cc(Br)c(O)c(Br)c1,0.57,2.96,5.14,2.12,0.76,4.82,3.94,3.36,5.16,7.83
NS(=O)(=O)c1ccc(-c2cc3ccncc3cc2OCc2ccccc2)cc1,4.44,2.11,2.39,0.69,0.7,2.29,3.77,9.03,10.4,7.31
CS(=O)(=O)Nc1cccc(-c2ccc3c(NC(=O)C4CC4)n[nH]c3c2)c1,-1.01,0.55,-1.6,0.19,1.68,1.66,-1.02,1.83,-7.46,-4.01
COc1cccc(-n2ncc3c(N/N=C/c4ccc(S(C)(=O)=O)cc4)ncnc32)c1,0.63,0.79,5.78,-3.2,1.45,-2.15,-1.2,7.26,11.7,5.46
c1ccc(Nc2ncc(-c3ccccc3)o2)cc1,3.42,-0.6,3.56,1.18,0.47,3.55,4.8,7.56,12.1,7.58
